Laboratory results taken from PubChem BioAssay (NCATS).
Results filed as inconclusive are left out. Values without a mark were called inactive. The source made the active and inactive calls. The call rests on the fitted dose curve; in most records, active means well fitted inhibition curve with a large enough effect; inconclusive means small, poorly fitted or top-dose-only effect; inactive means flat fitted curve, though single readings scatter.
Potency means the concentration at half of the fitted maximal effect.

What follows are compounds tested against Aldehyde dehydrogenase, mitochondrial (Homo sapiens) (UniProt P05091) (assay: qHTS for Inhibitors of the Aldehyde Dehydrogenase Family (ALDH2) Primary screen (AID 2061308; further: nearly all actives have a fitted effect of over 55% in size;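 on activity change, negative = inhibition: plate controls were vehicle for no effect and reference inhibitor for full effect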)). Details: ALDH2 enzyme inhibition qHTS, 1536-well; series mostly up to 56 µM; activity change, negative = inhibition: at the top concentration.
With `O=C1Cc2cc(S(=O)(=O)N3CCN(c4ccc(O)cc4)CC3)ccc2N1` the “activity change, negative = inhibition” value was -19.2%.
`Cc1cccc(-c2[nH]ncc2-c2ccc(F)c(-c3cnn(CCO)c3)c2)n1` was tested, and the “activity change, negative = inhibition” value was -1.64%.
`C=CC(=O)Nc1cccc(Nc2nc(Nc3ccc(N4CCN(C(C)=O)CC4)cc3OC)ncc2C(F)(F)F)c1` was tested, and the “activity change, negative = inhibition” value was -2.4%.
For `COc1ccc2[nH]c(S(=O)Cc3ncc(C)c(OC)c3C)nc2c1` (configuration not stated), the “activity change, negative = inhibition” value was -3.77%.
In the case of `CC(=O)N1CCN(c2ccc(N)cc2)CC1`, the “activity change, negative = inhibition” value is reported as -25.5%.
`CC(/C=C/C(=O)NO)=C\[C@@H](C)C(=O)c1ccc(N(C)C)cc1` was tested, and the “activity change, negative = inhibition” value was 6.53%.
In the case of `O=C(c1ccc(/C=C/c2n[nH]c3ccccc23)cc1)N1CCNCC1`, the “activity change, negative = inhibition” value is reported as 6.84%.
With `Cn1cc(-c2cnn3c(N)c(Br)c(C4CCCNC4)nc23)cn1` (configuration not stated) the “activity change, negative = inhibition” value was 9.67%.
With `Cc1ccnc(NC(=S)N2CCN(c3cc(Cl)cc(Cl)c3)CC2)c1` the Potency was 2240 nM (active).
In the case of `C#Cc1cccc(Nc2ncnc3cc(OCCOC)c(OCCOC)cc23)c1`, the “activity change, negative = inhibition” value is reported as 8.64%.
For `[2H]C([2H])(Nc1nc(-c2ccccc2C([2H])(C([2H])([2H])[2H])C([2H])([2H])[2H])ncc1C)c1ccc(-n2ccnn2)cc1`, the “activity change, negative = inhibition” value was 105%.
In the case of `Cc1c(NC(=O)OCC2COCCN2)cn2ncnc(Nc3ccc4c(cnn4Cc4cccc(F)c4)c3)c12` (configuration not stated), the “activity change, negative = inhibition” value is reported as -0.168%.
`CCn1c(=O)c(-c2ccc(Cl)cc2Cl)cc2cnc(Nc3ccc(N4CCNCC4)c(F)c3)nc21` was tested, and the “activity change, negative = inhibition” value was 10.2%.
For `CC(C)NC(=O)COc1cccc(-c2nc(Nc3ccc4[nH]ncc4c3)c3ccccc3n2)c1`, the “activity change, negative = inhibition” value was -0.177%.
For `Nc1ccccc1S(=O)(=O)Nc1cccc2cccnc12`, the “activity change, negative = inhibition” value was -8.8%.
`Cc1c[nH]c2ncnc(N3CCC(CN)(C(=O)Nc4cccc(OC(=O)N(C)C)c4)CC3)c12` was tested, and the “activity change, negative = inhibition” value was 6.98%.
For `Cc1cnc(Nc2ccc(F)cc2Cl)nc1-c1c[nH]c(C(=O)NC(CO)c2cccc(Cl)c2)c1` (configuration not stated), the “activity change, negative = inhibition” value was -2.97%.
